Holding throughout (conditions): concentration: 1 μM, replicates: in singlicate; n = 1
In assay [1] the test system is MTOR.
In assay [2] the test system is MUSK.
For assay [3], the system named is MYLK2.
The test system of assay [4] is MYLK4.
In assay [5] the test system is MYLK.
In assay [6] the test system is MYO3A.
The test system of assay [7] is MYO3B.
Assay [8] deals with T1, NDR1.
T1 construct: gene STK38

In assay [9] the test system is NDR2.
The test system of assay [10] is NEK10.
The subject of assay [11] is NEK11.
In assay [12] the test system is NEK1.
Assay [13] concerns NEK2.
The subject of assay [14] is NEK3.
Assay [15] has as its system NEK4.
The subject of assay [16] is NEK5.
Assay [17] has as its system NEK6.
Assay [18] has as its system NEK7.
The test system of assay [19] is NEK9.
The subject of assay [20] is T2, NIK.
T2 construct: gene MAP3K14

Molecules are shown by their SMILES.
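Further: KINOMEscan kinase panel screen.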

As to `CN1CCN(Cc2ccc(NC(=O)Nc3ccc(N(C)c4ccnc(Nc5ccc(CS(C)(=O)=O)cc5)n4)cc3)cc2)CC1.Cl` [GW827654], the “%Inh” value in assay [1] is on record as 0%; in [2] it was 98.8%; in assay [3], 61%; in assay [4] it was 18%; in assay [5], 45%; in [6], 99.1%. Further, the “%Inh” value in assay [7] came to 0%; in assay [8], 0%; in assay [9], 0%; in assay [10], 28%; in assay [11] it was 19%; in assay [12] it was 45%. Also, the “%Inh” value was 0% in assay [13]; 16% in assay [14]; 24% in [15]; 98.3% in [16]; 3% in assay [17]; 30% in [18]. The “%Inh” value in [19] was 49%; in assay [20], 0%.

As to `Cc1ccc(NC(=O)c2ccc(Cl)c(Cl)c2)cc1-c1ccc(C(=O)Nc2ccncc2)cc1` [GSK1398460], the “%Inh” value in assay [1] turned out to be 0%; in assay [2], 6%; in assay [3], 0%; in assay [4] it was 5%; in assay [5] it was 27%; in assay [6] it was 0%. Further, the “%Inh” value in assay [7] is given as 0%; in [8], 14%; in assay [9] it was 0%; in [10], 0%; in assay [11] it was 0%; in assay [12], 16%. In addition, the “%Inh” value is 2% in assay [13]; 16% in assay [14]; 0% in assay [15]; 0% in assay [16]; 0% in assay [17]; 0% in assay [18]. In addition, the “%Inh” value in [19] was found to be 7%; in [20], 0%.

For `COc1cccc(C2=C(Nc3cccc(O)c3)C(=O)NC2=O)c1` [SB-390771], the “%Inh” value in assay [1] amounted to 38%; in assay [2], 0%; in assay [3], 0%; in assay [4], 6%; in [5], 27%; in [6] it was 17%. Also, the “%Inh” value in assay [7] worked out at 0%; in assay [8], 18%; in assay [9], 0%; in [10], 67%; in assay [11], 0%; in [12] it was 0%. Also, the “%Inh” value in [13] amounted to 0%; in [14], 19%; in [15], 2%; in [16] it was 2%; in assay [17], 0%; in assay [18], 7%. Moreover, the results for the “%Inh” value in assay [19] and in assay [20] were 15% and 7%, respectively.

Turning to `CCNc1nccc(-c2c(-c3ccc(F)cc3)ncn2C2CCN(C)CC2)n1`, the “%Inh” value in assay [1] was 0%; in assay [2], 97.7%; in assay [3], 0%; in [4], 0%; in [5] it was 0%; in [6], 5%. In addition, the “%Inh” value in [7] stood at 0%; in assay [8] it was 3%; in assay [9], 5%; in assay [10], 0%; in assay [11], 0%; in [12], 1%. In addition, the “%Inh” value worked out at 0% in [13]; 0% in assay [14]; 0% in [15]; 5% in assay [16]; 0% in assay [17]; 1% in assay [18]. For the same molecule, the “%Inh” value in assay [19] and in assay [20] was 0% throughout.

On to `O=C(Nc1c(F)cccc1F)c1cc(C(=O)c2ccccc2F)c[nH]1` [GSK1326180], for which the “%Inh” value amounted to 18% in assay [1]; 0% in assay [2]; 4% in assay [3]; 6% in [4]; 0% in [5]; 0% in [6]. For the same molecule, the “%Inh” value is listed as 0% in assay [7]; 0% in [8]; 2% in assay [9]; 9% in assay [10]; 16% in [11]; 0% in assay [12]. The “%Inh” value in [13], in assay [14], in assay [15], in [16], in assay [17] and in assay [18] was 0% throughout. Also, the “%Inh” value in assay [19] was 5%; in assay [20] it was 0%.

As to `CSc1ccc(NC2=C(c3ccc(Cl)cc3)C(=O)NC2=O)cc1` [SB-317658], the “%Inh” value is reported as 0% in assay [1]; 34% in assay [2]; 10% in assay [3]; 24% in assay [4]; 0% in assay [5]; 18% in assay [6]. Further, the “%Inh” value in assay [7] stood at 20%; in assay [8], 9%; in assay [9], 9%; in assay [10], 14%; in assay [11], 28%; in [12], 4%. The “%Inh” value is reported as 0% in assay [13]; 0% in [14]; 0% in assay [15]; 29% in assay [16]; 33% in assay [17]; 0% in assay [18]. For the same molecule, the “%Inh” value in [19] is reported as 1%; in [20], 21%.

On to `O=C(Nc1n[nH]c2nc(-c3cccc(O)c3)ccc12)C1CC1` [SB-711805], for which the “%Inh” value in assay [1] is 0%; in assay [2] it was 0%; in assay [3] it was 97.2%; in assay [4] it was 13%; in [5], 98.4%; in assay [6], 18%. Also, the “%Inh” value in [7] turned out to be 0%; in assay [8], 0%; in assay [9] it was 0%; in [10], 0%; in assay [11] it was 7%; in assay [12], 4%. Besides, the “%Inh” value in [13] is given as 2%; in assay [14] it was 19%; in assay [15] it was 0%; in [16] it was 0%; in assay [17] it was 0%; in assay [18], 0%. The “%Inh” value in assay [19] and in assay [20] was 8% each time.

For `COc1ccc(C2=C(Nc3cccc(O)c3)C(=O)NC2=O)cc1` [SB-390766], the “%Inh” value in assay [1] came to 31%; in assay [2] it was 3%; in [3], 12%; in [4] it was 4%; in assay [5] it was 3%; in assay [6], 0%. The “%Inh” value in assay [7] was found to be 0%; in assay [8], 9%; in [9] it was 0%; in assay [10] it was 42%; in assay [11] it was 19%; in assay [12] it was 0%. Also, the “%Inh” value was determined as 0% in [13]; 18% in assay [14]; 5% in [15]; 34% in assay [16]; 0% in assay [17]; 0% in assay [18]. Besides, the figures for the “%Inh” value in assay [19] and in assay [20] were 0% and 6%, respectively.

Regarding `COc1ccc(C)c(Nc2ccnc(Nc3ccc(-c4cnc[nH]4)cc3)n2)c1.Cl` [GW784041], the “%Inh” value in assay [1] was determined as 0%; in assay [2], 0%; in [3] it was 7%; in assay [4], 0%; in assay [5], 18%; in assay [6] it was 11%. Also, the “%Inh” value amounted to 27% in assay [7]; 22% in assay [8]; 0% in assay [9]; 0% in assay [10]; 0% in assay [11]; 0% in [12]. The “%Inh” value in assay [13] worked out at 2%; in assay [14], 7%; in assay [15], 0%; in assay [16], 14%; in [17], 0%; in [18], 4%. Moreover, the “%Inh” value in [19] and in assay [20] was 0% in each case.

The values are drawn from article PMC5540273 (PLoS ONE, 2017).
